# 14-3-3g Raf = 14-3-3 gamma protein interaction modulation. P61981. FP, 14-3-3gamma / TMR-pS259-Raf peptide binding. inhibition, % at 40 µM. hit rate 0.19% among 160,000. AID 422; in the data active = inhibition above about 30%
# Target sequence (P61981 whole entry, looked up): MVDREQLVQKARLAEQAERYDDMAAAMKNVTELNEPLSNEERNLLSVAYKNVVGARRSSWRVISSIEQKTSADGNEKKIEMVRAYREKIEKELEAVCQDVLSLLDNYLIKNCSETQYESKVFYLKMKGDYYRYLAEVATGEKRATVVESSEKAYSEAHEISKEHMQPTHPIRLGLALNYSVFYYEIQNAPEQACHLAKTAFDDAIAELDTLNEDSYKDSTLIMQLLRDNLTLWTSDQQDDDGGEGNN
# Numbers stand for hits; – = inactive; + = active, no number; ! = repeats disagree. This is one part of a sample in which hits are shown more often than they occur.
SMILES,14-3-3g Raf
CCCCOc1ccc(NC2=C(N3CCOCC3)C(=O)c3ccccc3C2=O)cc1,–
O=C(C1CCC1)N1CCc2cc(S(=O)(=O)NCCCN3CCN(c4ccccc4F)CC3)ccc21,31
Cc1ccc(NC(=O)c2ccccc2C)cc1I,–
Cc1ccc(-c2cc(C(=O)Nc3ncccn3)c3ccccc3n2)cc1C,–
COc1ccc(C2=CC(c3ccccc3OC(F)F)n3ncnc3N2)cc1 (centres undefined),–
CCOC(=O)C1=C(C)NC(=S)NC1c1cn(-c2ccccc2)nc1-c1ccc(Cl)cc1 (centres undefined),–
COc1cc(-n2c(C)nc3cc(C(=O)NCc4ccccc4Cl)ccc32)cc(OC)c1OC,–
O=C(C1CCC1)N1CCc2cc(S(=O)(=O)NCCCN3CCCCC3)ccc21,–
CCN1CCN(c2cc(Nc3ccc4c(c3)OCCO4)c3c4c(onc24)-c2ccccc2C3=O)CC1,–
Cc1cccc(C(=O)Nc2sc3c(c2C(N)=O)CCCC3)c1,–
CCCOc1ccccc1C1Oc2nc(SCC)nnc2-c2ccccc2N1C(C)=O (centres undefined),–
O=C(c1ccccc1)N1CCN=C1SCc1ccccc1,–
O=c1[nH]c2c(s1)C1c3c(ccc4ccccc34)OCC1CS2 (centres undefined),–
CCOC(=O)c1nnn(-c2ccc(C(F)(F)F)cc2[N+](=O)[O-])c1C,–
O=C(CSc1nnc2c(n1)[nH]c1ccccc12)Nc1ccc2ccccc2c1,–
O=C(CSc1ccc(C(F)(F)F)cc1[N+](=O)[O-])NCCOc1ccccc1Cl,–
CC(C)=CCCC1(C)OC(=O)N(CCOC23CC4CC(CC(C4)C2)C3)C1(C)O (centres undefined),–
CC(=O)C(c1ccccc1)C(C#N)(C#N)C(C#N)C#N (centres undefined),66.5
Cc1ccc(S(=O)(=O)Nc2cc(C(=O)NCCc3ccccc3)ccc2N2CCCCC2)cc1,–
O=C(C1CCC1)N1CCc2cc(S(=O)(=O)NCCN3CCCC3)ccc21,–
CCSc1nnc2c(n1)OC(c1ccccc1C)Nc1ccccc1-2 (centres undefined),41.0
CCC(=O)Oc1c(-c2ccccc2)c2nc3ccccc3nc2c2ccccc12,–
Cc1cc([N+](=O)[O-])ccc1-c1ccc(C=Cc2ccc3cccc(O)c3n2)o1,143.5
Cc1cccc(N2C(=O)C3C(C2=O)C2C=CC3C23CC3)c1 (centres undefined),–
CC(=O)Nc1cc(C(=O)NCCN2CCc3ccccc3C2)ccc1Sc1ccc(C)cc1,–
SMILES,14-3-3g Raf
CCCOc1cccc(C(=O)Nc2ccc(-c3cc4ccccc4oc3=O)cc2)c1,–
C=CCSc1nnc2c(n1)OC(c1ccc(OC)c(OC)c1)Nc1ccccc1-2 (centres undefined),–
CC1=C(C(=O)OC2CCCCCCC2)C(c2ccccc2OC(C)C)NC(=O)N1 (centres undefined),–
CC1CCCC(C)N1C(=O)c1ccc2c(c1NCCO)C(=O)c1ccccc1C2=O (centres undefined),–
COc1cc2[nH]c(=O)n(Cc3ccc(C(=O)N4CCN(C5CCCCC5)CC4)cc3)c(=O)c2cc1OC,–
COc1ccccc1NC(=O)c1cc2ccccc2c(C=Nc2ccc(OC(F)F)cc2)c1O,112.1
Cc1cc(NC(=O)C(Cc2ccccc2)NS(=O)(=O)c2ccc(Br)s2)ccc1Br (centres undefined),–
CCOC(=O)C1CCN(c2cc(Nc3ccc4c(c3)OCCO4)c3c4c(onc24)-c2ccccc2C3=O)CC1,–
Cc1noc(NS(=O)(=O)c2ccc(NC(=O)c3c(-c4ccccc4Cl)noc3C)cc2)c1C,–
CCCOc1ccc(C2C(C(=O)OCC)=C(C)NC3=C2C(=O)CC(c2ccc(OC)cc2)C3)cc1 (centres undefined),–
CC1(C)c2ccccc2N2CCC(=O)NC21C=Cc1cccc(Br)c1 (centres undefined),–
COc1ccc(OC)c(NC(=O)C2CCC(CNS(=O)(=O)c3cccs3)CC2)c1 (centres undefined),–
CCOc1ccc(NC(=O)CSC2=Nc3ccccc3C3=NC(C(C)C)C(=O)N23)cc1 (centres undefined),–
Cc1[nH]c(=O)[nH]c(=O)c1NCCO,–
OCCN1CCN(CC#CCn2c3ccccc3c3ccccc32)CC1,–
OC(CN1CCOCC1)CN(c1ccccc1)c1ccccc1 (centres undefined),92.3
CCc1ccc(CNC(=O)CCS(=O)(=O)Cc2ccccc2Cl)cc1,–
CSc1nnc2c(n1)OC(c1ccc(N(C)C)cc1)Nc1ccccc1-2 (centres undefined),–
O=C(CSc1nnc2ccccn12)Nc1ccc2ccccc2c1,–
COc1cc(Nc2nc(SCc3cc(=O)n4cc(Cl)ccc4n3)nc3ccccc23)cc(OC)c1,–
OC(CN1CCCCC1)CN(c1ccccc1)c1ccccc1 (centres undefined),–
O=[N+]([O-])c1ccccc1-c1ccc(C=Cc2ccc3ccccc3n2)o1,–
COc1ccccc1N1C(=O)c2cc([N+](=O)[O-])cc3cc([N+](=O)[O-])cc(c23)C1=O,–
COc1ccc(OC)c(NC(=O)COc2cc(C)ccc2C(C)C)c1,74.2
CN1c2c(ccc3ccccc23)C(C)(C)C12C=Cc1cc([N+](=O)[O-])ccc1O2 (centres undefined),–
SMILES,14-3-3g Raf
C/C(O)=c1/c(=O)nc2cccc3c2=c1c1ccccc1c3=O,34.6
Cc1ccc(-c2ccccc2)n1-c1ccc(O)c(C(=O)O)c1,–
O=C1Nc2ccccc2C1=Nc1ccccc1O,–
Cc1ccc(NC(=O)c2ccc3c(=O)n(Cc4ccco4)c(=S)[nH]c3c2)cc1Cl,–
CCc1c(C#N)c(SCC(=O)c2cc3c(ccc4ccccc43)oc2=O)nc2c1CCC2,–
CNC(=O)c1ccc(CNS(=O)(=O)c2ccc(C)cc2)cc1,–
C=CCc1cccc(C=Nc2cc(Br)ccc2O)c1O,42.5
CCC1Sc2ccccc2N(CC(=O)NCCOC)C1=O (centres undefined),–
COC(=O)C1=C(C)NC2=C(C(=O)CC(C)(C)C2)C1c1ccc(OCc2cccc(C(F)(F)F)c2)c(OC)c1 (centres undefined),–
CCCSc1nnc2c(n1)OC(c1ccc(N(CC)CC)cc1)Nc1ccccc1-2 (centres undefined),39.0
CN(c1ccc(F)cc1)S(=O)(=O)c1ccc2[nH]cc(C(=O)NCc3ccccn3)c(=O)c2c1,+
COCCCNC(=O)c1ccc2c(=O)n(CCOC)c(=S)[nH]c2c1,–
CCCCNc1ncc2cc3ccccc3nc2c1C#N,90
CCn1cc(C(=O)NCc2ccccn2)c(=O)c2cc(S(=O)(=O)N3CCCCC3)ccc21,119
COc1cc2ccccc2cc1C(=O)Nc1cccc(C(F)(F)F)c1,–
COc1ccccc1N1CCN(C(=O)CSCc2ccc(F)cc2)CC1,–
CNC(=O)C1=C(C)NC(=S)NC1c1ccc(F)cc1 (centres undefined),–
Cc1ccccc1-n1c(SCc2ccccc2)nnc1-c1cccnc1,–
Cc1ccc(S(=O)(=O)Nc2cc(C(=O)NCc3cccnc3)ccc2N2CCCCC2)cc1,36.6
Cc1c(C(=O)NCc2ccc(F)cc2)sc2ncn(CC(=O)N3CCOCC3)c(=O)c12,–
COc1ccc(N2CCN(c3ccc(N4C(=O)C5C6C=CC(C6)C5C4=O)cc3[N+](=O)[O-])CC2)cc1 (centres undefined),–
C=CCC1C(C)=NN(C(=O)c2ccc(Cl)cc2)C1(C)O (centres undefined),–
Cc1c(Cl)c(C)c([N+](=O)[O-])c(O)c1C=Nc1ccc(Br)cc1,–
